Lassa entry inh: Lassa virus entry inhibition | AID 540256 | Potency, µM (highest dose often 37.9 µM), for inactives: at the top dose activity change, negative = inhibition, hits mostly inhibitors | Lassa virus pseudotype entry inhibition, cell reporter | 300,000 tested, 1.2% active; calls by dose curve; tested in HEK293 cells; further: potency means the concentration at half of the fitted maximal effect; nearly all actives have a fitted effect of over 50% in size
HCV inhibitor: HCV inhibition; Huh7.5.1 HCVcc-Cre infection, luciferase reporter, 44 h; Potency, µM (series often up to 41.8 µM), without a hit: at the highest dose activity change, negative = inhibition, usual class: inhibitors; 340,000 tested, 3.4% active; AID 651820; active means well fitted inhibition curve with a large enough effect; inconclusive means small, poorly fitted or top-dose-only effect, or another doubt; inactive means no such curve, though single readings can be large or run the other way; further: potency means the concentration at half of the fitted maximal effect
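Reporter virus HCVcc-Cre (~0.5 moi) infects cells exposed to compound; seeding density 1,000 cells/well with 4 h settling beforehand. Luminescence, 15 sec read, taken 44 h post-infection following a 15 min RT substrate incubation.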
HCMV inh: blocks human cytomegalovirus replication | HFF cells, HCMV-luciferase reporter, 72 h; active compounds read low | activity change, negative = inhibition, % at 57.5 µM | 410,000 tested, 4.5% active | AID 1259415; in the data active means activity change below about -60%; inconclusive means no clear call, values can overlap the other calls; inactive means above about -39%
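Compounds were evaluated in HFFs infected with an HCMV luciferase reporter virus (MOI 1 PFU/cell). Luciferase in lysates collected 72 h post infection served as the replication measure.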
Marburg entry inh: Marburg virus entry inhibition | Marburg virus pseudotyped entry inhibition, cell reporter | Potency, µM (series often up to 37.8 µM), inactives show at the highest dose activity change, negative = inhibition, usual class: inhibitors | 300,000 tested, 1.8% active; calls by dose curve; tested in HEK293 cells; further: potency means the concentration at half of the fitted maximal effect
FMDV antiviral: blocks foot and mouth disease virus; FMDV antiviral cell-based qHTS; Potency, µM (series often up to 57.9 µM), without a hit: at the top dose activity change, negative = inhibition, most hits filed as inhibitors; 410,000 tested, 1.2% active; AID 1159524; calls by dose curve; tested in HEK293T cells; further: read-out not given here; potency means the concentration at half of the fitted maximal effect; nearly all actives have a fitted effect of over 45% in size
Starred values were filed as active, the others as inactive; ? = inconclusive; · = no result shown; ! = not confirmed by another sample; [ ] = dose if it differs, or a comment. Only some compounds are listed: those with a hit (about 7.9% of all), similar ones and a draw of the others. On the % scale 0 is the no-effect control and ±100 the full control effect.

SMILES	Lassa entry inh	HCV inhibitor	HCMV inh	Marburg entry inh	FMDV antiviral
O=C(NN=Cc1ccc(N(CCCl)CCCl)cc1)c1cc(=O)[nH]c(=O)[nH]1	?	-13.5%	14.9	?	-18.0%
O=C(Nc1nc(-c2ccccc2)c(-c2ccccc2)o1)c1ccc(F)cc1	-10.8%	?	-22.4	10µM*	-11.0%
O=C(N/N=C(\CC(=O)c1cccs1)C(F)(F)F)c1ccncc1	?	?	-76.5*	?	-11.4%
COc1ccc(S(=O)(=O)NCC(c2ccco2)N2CCc3ccccc3C2)cc1 (stereo not given)	8.4%	19.5%	-94.5*	-5.3%	29.2%
FC(F)(F)c1cccc(CC2CN(Cc3ccccc3)Cc3ccccc3N2c2cc(Cl)cc(Cl)c2)c1 (stereo not given)	·	·	-98.1*	·	-22.4%
CSc1ncc(Cl)c(C(=O)Nc2ccc(C)c(C)c2)n1	·	?	30.8	·	0.9%
CCOC(=O)C1CCC(CN(Cc2cccc(Br)c2)S(=O)(=O)c2ccc(Cl)cc2)CC1 (stereo not given)	-17.5%[46.1 µM]	·	3.4	·	-0.9%
CC1CCN(C2=NC(=O)/C(=C/c3cn(-c4ccccc4)nc3-c3cccc(S(=O)(=O)N(C)C)c3)S2)CC1	-24.4%	?	-61.5*	?	-3.3%
CCOC(=O)c1c(C)sc(-c2c(-c3ccc4c(c3)OCCO4)[nH]c3c2c(=O)n(C)c(=O)n3C)c1O	-2.2%[46.1 µM]	·	-2.9	-0.7%[46.1 µM]	0.0%
S=C(NC1CCCCC1)N1CCN(c2ccccn2)CC1	4.4%	-10.0%	8.9	-15.8%[46.1 µM]	-9.0%
COC(=O)c1ccc(NC(=O)c2ccc3nccnc3c2)cc1	0.5%[46.1 µM]	?	9.3	-2.7%[46.1 µM]	-3.3%
COc1ccc(CCN2C(=O)CN(C3CCC(C)CC3)C(=O)C2c2ccc(OC(C)C)c(OC)c2)cc1OC (stereo not given)	-7.5%[46.1 µM]	·	0.0	·	-7.7%
CC(C)(C)c1ccc(C(O)CCCN2CCC(C(O)(c3ccccc3)c3ccccc3)CC2)cc1 (stereo not given)	2.91µM*!	1.7%[8.37 µM]	-23.8	2.24µM*!	?
COc1cccc(Cn2cccc(NC(=O)Nc3ccc(C#N)cc3)c2=O)c1	?	3.98µM*	-66.1*	?	17.8µM*
Cc1ccc(NCCC(=O)c2cccs2)cc1	·	12.4%	4.8	·	8.6%
O=C(O)c1ccc2c(c1)N(Cc1cccc(F)c1)C(=O)CS2	·	13.6%	-99.5*	·	-11.7%
CCOC(=O)C1=C(CN2CCC(C)CC2)NC(=O)NC1c1ccc(F)cc1 (stereo not given)	-9.5%[46.1 µM]	·	-3.0	·	-27.0%
COc1ccccc1CN(C)CC(=O)Nc1cccc(S(=O)(=O)N2CCCC2)c1	?	?	-23.1	-23.9%	0.0%
COc1ccc(OC)c(CNS(=O)(=O)c2ccc(-c3cc(C(F)(F)F)on3)s2)c1	11.8%[46.1 µM]	·	-70.3*	·	0.0%
CCOC(=O)c1c(C)c(-c2ccccc2)n(CC(=O)Nc2cccc(F)c2)c1C	·	·	0.2	?	8.2%
Cn1cc(-c2cc3n(n2)CCC(=O)N3CCCC(=O)Nc2ccccc2F)c2ccccc21	-1.2%[46.1 µM]	·	8.0	·	-22.0%
CCN(CC)C(C)C(=O)Nc1c2c(cc3c1CCC3)CCC2 (stereo not given)	-12.6%	-26.0%	-21.2	14.6µM*	-17.6%
Cc1ccccc1N/C(SCc1ccc(Cl)cc1)=C(/C#N)C(=O)NCc1ccco1	?	-26.4%	-0.1	?	-20.6%
COc1ccc2nc(SCC(=O)N3CCCCC3)c(C#N)cc2c1	-26.6%	-16.8%	23.3	8.5%[46.1 µM]	33.1%
COc1ccc(/C=C2\SC(=S)N(CCC(=O)N(CCO)Cc3ccccc3)C2=O)cc1OC	·	?	-98.8*	·	?
SMILES	Lassa entry inh	HCV inhibitor	HCMV inh	Marburg entry inh	FMDV antiviral
CCN(c1cccc(C)c1)S(=O)(=O)c1ccc2c(c1)CCN2C(C)=O	?	11.2µM*	?	?	?
Cc1cccc(Nc2nc(-c3ccncc3)cs2)c1	·	?	37.2	·	4.6%
COc1ccc(C(=O)c2c(C)oc3ccc(O)cc23)cc1	·	-15.0%	?	·	-26.7%
CCOC(=O)C(NC(=O)c1ccccc1F)(Nc1cc(C)on1)C(F)(F)F (stereo not given)	-0.2%	10.7%	-94.1*	-0.4%	-9.6%
CC(=O)Nc1cccc(NC(=O)CSc2ncc(-c3ccc(Cl)cc3)n2Cc2ccco2)c1	?	10µM*	-34.7	?	14.1µM*
O=c1c(-c2ccc(F)cc2)nc2cnc(N3CCOCC3)nc2n1C1CC1	·	·	·	·	16.9%
COc1cccc(CN2C(=O)NC(C)(C3CCN(Cc4cccc(O)c4)CC3)C2=O)c1OC (stereo not given)	·	·	·	·	-12.9%
Cc1ccccc1OC[C@H](O)Cn1c(N2CCN(c3ccccc3)CC2)nc2c1c(=O)[nH]c(=O)n2C	·	·	·	-20.0%	·

Screening data as filed in PubChem.
